The record followed here is PubChem BioAssay (NCI).

Where “and” joins values, the source holds several entries; their conditions need not be identical. Identical values can stand only once. The panel holds about 83,000 compounds, 20% with a hit somewhere; the sample as a whole holds those more often.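 For each line, cells grew in 96-well plates with the test compound present at a single concentration for 48 hours.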 Calls of active or inactive are those of the source. How the source made its calls: active means growth percent below 10; inactive means the rest.

This assay has as its system MDA-MB-468 breast. Put plainly: NCI-60 one-dose screen, 48 h (100 = growth as untreated, 0 = no growth, -100 = all killed). The conditions noted are these: 10 µM unless noted.
As to `CC1=CC(O)C2CC1C2(C)C` (stereo not given), the growth is 105% (inactive) and 100% (inactive).
On to `CC(C)c1ccc(/C=N/Nc2nc3ccccc3s2)cc1`, for which the growth was 110% (inactive).
Under `COC(=O)CCC(=O)c1ccccc1` stands 115% (inactive).
In the case of `COc1ccc(-c2nn(-c3ccc(NC(=O)c4cc(Cl)cc(Cl)c4)cc3)cc2-c2ccncc2)cc1Cl` it was 70.1% (inactive).
In the case of `Cc1c(Cl)cccc1NC(=O)c1sc2nc3c(cc2c1N)CN(Cc1ccccc1)CC3` it was 29.1% (inactive); in that of `CC(=O)Oc1ccc(Cl)cc1CN(C(C)=O)C1CCCCC1`, 101% (inactive); in that of `CS(=O)(=O)c1nccc(-c2c(-c3ccc(F)c(OCc4ccc(F)cc4)c3)nc3sccn23)n1`, -37.2% (active).
For the compound `O=C(N/N=C/c1ccc([N+](=O)[O-])o1)c1ccc(O)cc1`, the growth is 12.8% (inactive).
Under `Cc1cc(C)c2c(n1)sc1c(Nc3ccc(OCc4ccccc4)cc3)ncnc12` stands 101% (inactive).
In the case of `CCCCNC(=O)NS(=O)(=O)Cc1ccccc1`, the growth was 112% (inactive).
`Fc1ccc(-c2nn(-c3ccccc3)cc2-c2nc3ccccc3o2)cc1`: the growth is -21.2% (active).
In the case of `Cc1ccc(-n2nnc(C3=NCCc4c3[nH]c3ccc(Cl)cc43)c2C)cc1` it was 71.5% (inactive); in that of `Cc1c(C(=O)Nc2nc(-c3ccccc3)cs2)nnn1-c1ccccc1Br`, -1.78% [50 µM] (active).
Regarding `COc1ccc(-n2c(SCc3cc(OC)c(OC)c(OC)c3)nc3ccc(C)cc3c2=O)c(OC)c1`, the growth was 17.1% (inactive).
In the case of `CCCCc1n(Cc2ccc3ccccc3n2)cc[n+]1Cc1ccc2ccccc2n1` it was -30% (active); in that of `CCCCCCCCCCCC(c1ccccc1)N(C)C` (stereo not given), 95.4% (inactive).
Under `CCOC(=O)c1c2c(n3ccc(NC(=O)CCN4CCCC4)cc13)C(=O)c1ncccc1C2=O` stands -82% (active); under `COc1ccc(OC)c(Nc2nnc(-c3cc(OC)c(OC)c(OC)c3)o2)c1`, 92% (inactive).
Turning to `CN1/C(=C\C=C\C2=[N+](C)c3ccccc3C2(C)C)C(C)(C)c2ccccc21`, the growth is -40.4% (active).
In the case of `Cc1cc(C)c(/C=C2\C(=O)Nc3ccc(NC(=O)CCCCCCC(=O)NO)cc32)[nH]1`, the growth was 13% (inactive).
In the case of `COc1ccc(/C=N/NC2=NC3C(S2)N(C)C(=O)N3C)cc1` (stereo not given) it was -8.86% (active); in that of `Brc1ccc2[nH]cc(-c3nn4cc(-c5nccs5)nc4s3)c2c1`, 51.2% (inactive).
As to `CCOC(=O)C(CCC1=NC(C)(C)CC(C)O1)C(=O)OCC` (stereo not given), the growth was 70.5% (inactive).
Under `COc1ccc(Nc2ncccc2C(=O)NCc2cn(Cc3cccc(Oc4ccccc4)c3)nn2)cc1` stands 4.17% (active).
Consider `O=C1OC(Oc2ccc(Br)cc2)(c2ccccc2)c2ccccc21` (stereo not given), for which the growth is 69.8% (inactive) and 75.1% (inactive).
As for `CCSC(SCC)c1ccc(Cl)cc1`, the growth is 118% (inactive).
Under `CCc1ccc2c(c1)N(CCO)C1=C(C(=O)OC1)C2c1cccc(Br)c1` (stereo not given) stands 25.8% (inactive); under `COc1ccc(-c2cc(C(=O)N=Nc3c(O)[nH]c4ccccc34)c3ccccc3n2)cc1OC`, 92.3% (inactive).
Under `NC1=NC(=O)C(c2ccccc2)(c2ccccc2)S1` stands 111% (inactive); under `COc1cc(C(=O)/C=C/c2c(C)n([O-])c3ccc(Cl)cc3[n+]2=O)cc(OC)c1OC`, 27.6% (inactive); under `CN(C)c1ccc2nc3ccc(=[N+](C)C)cc-3sc2c1`, -31.5% (active) and -9.26% (active) and -4.98% (active).
For `O=C(N/N=C/c1ccccc1Cl)C(=O)Nc1cccc(C(F)(F)F)c1`, the growth was 89.1% (inactive).
Take `CC1=C([Se]CC(OC(=O)CC[Se]c2ccccc2)C(=O)NCCCCCC(=O)OCc2ccccc2)C(=O)c2ccccc2C1=O` (stereo not given): the growth is -7.59% (active).
In the case of `COc1cc(C2C3=C(COC3=O)Nc3c2ccc2c3CCCC2)cc2c1OCO2` (stereo not given) it was -6.39% (active).
Consider `COc1ccc([C@H]2[C@@H](F)C(=O)N2c2cc(OC)c(OC)c(OC)c2)cc1F`, for which the growth is 23% (inactive).
`COc1ccc(NC(=O)Cn2c(=O)sc3c(-c4ccc(Cl)cc4)cc(-c4ccc(Cl)cc4)nc32)cc1`: the growth was 114% (inactive).
Turning to `COc1ccc(-n2cnc3cc(C(=O)N4CCCCC4)ccc32)cc1`, the growth is 103% (inactive).
In the case of `COc1cc2cc3c(=O)n4c(cc5cc(OC)ncc54)c(=O)n3c2cn1` it was 102% (inactive); in that of `C=C1C(=O)O[C@H]2[C@H]1CC/C(COC(=O)NCc1cc[nH]c1)=C\CC[C@@]1(C)O[C@@H]21`, 16.8% (inactive); in that of `O=C(/C=C/c1cccs1)Nc1ncc(Cc2ccc(Cl)c(Cl)c2)s1`, 58.2% (inactive).
